The source of these data is PubChem BioAssay (NCATS).

Results filed as inconclusive are left out. Entries that show only a call come without a potency. Calls of active or inactive are those of the source. The call rests on the fitted dose curve; in most records, active means well fitted inhibition curve with a large enough effect; inconclusive means small, poorly fitted or top-dose-only effect; inactive means flat fitted curve, though single readings scatter.
Potency means the concentration at half of the fitted maximal effect.

Sequence of Luciferin 4-monooxygenase (Photinus pyralis) (P08659 whole entry, looked up): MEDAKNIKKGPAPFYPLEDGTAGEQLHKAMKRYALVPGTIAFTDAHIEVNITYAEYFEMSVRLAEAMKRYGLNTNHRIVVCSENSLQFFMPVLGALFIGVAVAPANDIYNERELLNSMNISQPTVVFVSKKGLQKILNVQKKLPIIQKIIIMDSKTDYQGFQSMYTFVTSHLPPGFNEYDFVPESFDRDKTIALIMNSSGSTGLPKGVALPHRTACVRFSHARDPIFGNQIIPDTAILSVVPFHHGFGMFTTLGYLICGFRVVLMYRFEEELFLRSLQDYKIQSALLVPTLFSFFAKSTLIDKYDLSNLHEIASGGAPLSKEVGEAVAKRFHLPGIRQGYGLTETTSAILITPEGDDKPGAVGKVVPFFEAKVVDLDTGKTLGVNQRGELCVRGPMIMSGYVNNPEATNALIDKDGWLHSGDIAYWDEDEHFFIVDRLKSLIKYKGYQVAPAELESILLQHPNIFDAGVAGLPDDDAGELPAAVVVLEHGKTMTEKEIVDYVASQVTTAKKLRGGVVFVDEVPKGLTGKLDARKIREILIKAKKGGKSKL

This assay deals with Luciferin 4-monooxygenase (Photinus pyralis) (UniProt P08659). The assay can be described thus: Biochemical firefly luciferase enzyme assay for NPC (AID 624030). Further: nearly all actives have a fitted effect of over 70% in size. Conditions: purified P. pyralis luciferase, luminescence, 5 min; series mostly up to 58.6 µM. The text has this:
Charcot-Marie-Tooth-Association [CMTA] National Center for Advancing Translational Sciences [NCATS] Charcot-Marie-Tooth (CMT) disease was first characterized by Jean-Martin Charcot and Pierre Marie in France and, independently, by Howard Henry Tooth in England in 1886. CMT is one of the most common inherited neurological diseases, affecting approximately 1 in 2,500 Americans. […] The most prevalent type of CMT is known as CMT1A and caused by a duplication of the PMP22 gene which leads to over-expression of this protein. PMP22 is a glycosylated intrinsic membrane protein accounting for 2-5% of the myelin protein content, and its over-expression results in demyelination and subsequently axonal loss. A pair of cellular transcription-based assays was developed in the S16 rat Schwann cell lines (Hai, M., et al., 2002) stably transfected with orthogonal reporters - firefly luciferase (Fluc) and beta-lactamase (beta-Lac) - whose expression is driven by an intronic regulatory element of the PMP22 gene (Jones, E.A., et al., 2011) to recapitulate endogenous expression of PMP22. A comprehensive library of approved drugs, the NCGC Pharmaceutical Collection (Huang, R., et al., 2011), was screened in the cross-validating platform of the orthogonal reporter assays to identify drug modulators inhibitory towards PMP22 expression. A set of counter-screens was devised to address non-specific activity of the library. An ATP-dependent CellTiter-Glo assay (developed by Promega Corp) was utilized to control cell viability. In addition, biochemical Fluc enzyme assay was performed to assess direct inhibition of the Fluc enzymatic activity. References Hai, M., Muja, N., DeVries, G.H., Quarles, R.H. and Patel, P.I. Comparative analysis of Schwann cell lines as model systems for myelin gene transcription studies. J Neurosci Res, 2002. 69(4): pp 497-508 Huang, R., Southall, N., Wang, Y., Yasgar A., Shinn P., Jadhav, A. , Nguyen, D.-T. and Austin, C.P., The NCGC pharmaceutical collection: a comprehensive resource of clinically approved drugs enabling repurposing and chemical genomics. Sci Transl Med, 2011. 3(80): p. 80ps16.
Compounds were transferred to the plates in 23nl, and one microliter/well luciferase enzyme-buffer solution (10 nM P. pyralis luciferase and 50 mM Tris Acetate final concentrations) was dispensed yielding a final reaction volume of […]. Luciferase luminescence was measured by a ViewLux plate reader within 5 minutes of enzyme-buffer addition. The % activity was determined by normalizing to the average readings of PTC124 (a positive control) relative to DMSO (0% Activity). The concentration-effect curves were then classified based on curve quality (r2), response magnitude and degree of measured activity.
`COc1c2c(cc3c1OCO3)CCN(C)C2`: the Potency entry was “inactive”. Next, `O=C(O)CCCc1ccc(N(CCCl)CCCl)cc1`: “inactive”. As to `CNC(C)(C)Cc1ccccc1`, the Potency result is “inactive”. For the compound `Oc1ccc(Cl)cc1`, the Potency result was “inactive”.

With `Nc1ccc([As](=O)(O)O)cc1`, the Potency result was “inactive”.

Take `COc1cc(CC(C)N)cc(OC)c1OC` (stereo not given): the Potency entry was “inactive”. For `Cc1nnc2n1-c1ccc(Cl)cc1C(c1ccccc1Cl)=NC2`, the Potency entry was “inactive”. In the case of `Nc1ccccc1`, the Potency entry is “inactive”.

As for `CCCCCCC(=O)CCCCCC/C=C/C[C@@H](O)[C@H](O)[C@@](N)(CO)C(=O)O`, the Potency result is “inactive”. The same measure for `COC1CC(=C(c2cccs2)c2cccs2)C[N+](C)(C)C1` (stereo not given): “inactive”.

`CCOC(=O)CC(SP(=S)(OC)OC)C(=O)OCC` (stereo not given): the Potency entry was “inactive”. On to `CC(C)(C)c1ccc(O)cc1`, for which the Potency result was “inactive”. For the compound `Clc1ccc2c(c1)C(c1ccccc1)=NCc1nncn1-2`, the Potency entry was “inactive”. For the compound `CN(C)CCc1c[nH]c2cccc(OP(=O)(O)O)c12`, the Potency result was “inactive”. The same measure for `O=C(Nc1ccc(Br)cc1)c1cc(Br)cc(Br)c1O`: 11.4 µM (active); for `CCN[C@@H](C)Cc1cccc(C(F)(F)F)c1`: “inactive”; for `O=C(N/N=C/c1ccc([N+](=O)[O-])o1)c1cc([N+](=O)[O-])cc([N+](=O)[O-])c1O`: 36.1 µM (active). In the case of `CC(C)(C)NCC(O)c1ccccc1Cl` (stereo not given), the Potency entry is “inactive”. In the case of `Clc1cccc(SC2CCNCC2)n1`, the Potency entry was “inactive”. Turning to `COc1cc(CCN)cc(OC)c1OC`, the Potency result was “inactive”.

Consider `CCCC(C)(COC(N)=O)COC(N)=O`, for which the Potency result was “inactive”.

Consider `c1ccc(CN2CCNCC2)cc1`, for which the Potency entry was “inactive”. For the compound `COc1cccc(C(=O)CCN[C@@H](C)[C@H](O)c2ccccc2)c1`, the Potency entry was “inactive”. As for `NC(=O)c1cc([N+](=O)[O-])cc([N+](=O)[O-])c1`, the Potency entry was “inactive”.

On to `O=C1Nc2ccc(Cl)cc2C(c2ccccc2)=NC1O` (stereo not given), for which the Potency entry is “inactive”. The same measure for `C=C(C)[C@H]1CN[C@H](C(=O)O)[C@H]1CC(=O)O`: “inactive”.

Take `CCN[C@@H](C)Cc1ccccc1`: the Potency entry was “inactive”. As to `O=c1[nH]oc2c1CCNC2`, the Potency result was “inactive”. Next, `CN1CCC(O)(c2ccc(F)cc2)C(C(=O)c2ccc(F)cc2)C1` (stereo not given): “inactive”. As to `O=C1c2ccccc2C(=O)C1C(=O)C(c1ccccc1)c1ccccc1`, the Potency result was “inactive”. With `Cc1nnc2n1-c1ccc(Cl)cc1C(c1ccccc1)=NC2`, the Potency entry is “inactive”. The same measure for `CCc1cc2c(s1)-n1c(C)nnc1CN=C2c1ccccc1Cl`: “inactive”. The same measure for `CN1C(=O)C(O)N=C(c2ccccc2)c2cc(Cl)ccc21` (stereo not given): “inactive”; for `CCCCCCCCCC(=O)O[C@H]1CC[C@H]2[C@@H]3CCC4=CC(=O)CC[C@@H]4[C@H]3CC[C@]12C`: “inactive”; for `COc1ccc2c(c1OC)C(=O)O[C@H]2[C@@H]1c2cc3c(cc2CCN1C)OCO3`: “inactive”.

`C[C@]12CCC(=O)C=C1CC[C@@H]1[C@@H]2CC[C@@]2(C)[C@H]1CC[C@]2(C)O`: the Potency entry was “inactive”. In the case of `CN1C(=O)COc2c(C(=O)NC3CN4CCC3CC4)cc(Cl)cc21` (stereo not given), the Potency entry is “inactive”.

Take `CNCC(=O)c1ccc(O)c(O)c1`: the Potency entry is “inactive”.

As to `C[C@]12CCC(=O)C=C1CC[C@@H]1[C@@H]2CC[C@]2(C)C(=O)CC[C@@H]12`, the Potency result is “inactive”. For `CC(Cc1ccccc1)NCCn1cnc2c1c(=O)n(C)c(=O)n2C` (stereo not given), the Potency result is “inactive”.
